Records with an inconclusive call do not appear. Values without a mark were called inactive. Calls follow the shape of the dose curve; as a rule, active = well fitted curve in the direction sought with a large enough effect in the repeat runs; inconclusive = weak or mixed curves; inactive = no such curve, though single readings can be large; an effect the other way counts as inactive or inconclusive.
% is scaled to controls: 0 for no effect and ±100 for the full control effect.

The nature of the first assay: A CellTox Green Cytotoxicity Assay to monitor cytotoxicity in HEK293 cells - 8 hour (AID 1224884). Also: nearly all actives have a fitted effect of over 35% in size. Particulars: CellTox Green fluorescence; series mostly up to 76.8 µM; cytotoxicity increase: at the top concentration. The method, boiled down:
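HEK293 cells, 600/well, were preincubated 5 hours and then exposed to compounds at 37 C for up to 40 hours. A cell-impermeant cyanine dye staining dead-cell DNA was read by fluorescence at 0, 8, 16, 24, 32 and 40 h time points.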
Regarding `O=C(/C=C/c1ccccc1)OCCc1ccccc1`, the “cytotoxicity increase” value was -6.89%.

`CCCCCCCCC(CCCCCC)C(=O)O` (stereo not given): the “cytotoxicity increase” value was 3.22%.

As for `Cc1ccco1`, the “cytotoxicity increase” value was 2.06%.

For the compound `C[C@H]1c2cccc(O)c2C(O)=C2C(=O)[C@]3(O)C(O)=C(C(N)=O)C(=O)[C@@H](N(C)C)[C@@H]3[C@@H](O)[C@@H]21`, the “cytotoxicity increase” value was 10.2% [at 35.3 µM].

For the compound `CC1(C)[C@H](C(=O)O)N2C(=O)C[C@H]2S1(=O)=O`, the “cytotoxicity increase” value was 3.87% [at 35.3 µM].

Consider `CO/N=C(/C(=O)N[C@@H]1C(=O)N2C(C(=O)O)=C(COC(N)=O)CS[C@H]12)c1ccco1`, for which the “cytotoxicity increase” value was -0.877%.

Take `C=CC(=O)[O-].C=CC(=O)[O-].[Zn+2]`: the “cytotoxicity increase” value was -6.68%.

Take `O=C1c2ccccc2C(=O)C1c1ccc(Br)cc1`: the “cytotoxicity increase” value was -18.8% [at 35.3 µM].

Regarding `CCC(OCCCOC)OC(C)=O` (stereo not given), the “cytotoxicity increase” value was -1.69%.

Regarding `COC(=O)CS`, the “cytotoxicity increase” value is -0.235%.

A further assay in a line: qHTS RealTime-Glo MT Cell Viability Assay in HepG2 cells - 16 hour (AID 1224885). Also: nearly all actives have a fitted effect of over 50% in size. Particulars: RealTime-Glo luminescence; series mostly up to 76.8 µM; activity change, negative = cytotoxic: at the top concentration. The method, boiled down:
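HepG2 cells (600/well) were dispensed with RealTime-Glo reagents, incubated 5 h at 37 °C, then treated with compounds in DMSO for up to 40 h. Nonlytic NanoLuc luminescence reflecting viable cells was read at each stated time point.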
In the case of `O=c1[nH]c2ccc(Cl)cc2o1`, the “activity change, negative = cytotoxic” value is 1.19%.

For `Cc1ccc(C(C)(C)O)cc1`, the “activity change, negative = cytotoxic” value is 1.96%.

Consider `CCCC(=O)C(=O)O`, for which the “activity change, negative = cytotoxic” value is 1.55%.

`CC(C)=CCC1C(=O)N(c2ccccc2)N(c2ccccc2)C1=O`: the “activity change, negative = cytotoxic” value is -0.0142% [at 35.3 µM].

With `CCOC(=O)/C=C/C(=O)OCC`, the “activity change, negative = cytotoxic” value is -0.131%.

In the case of `Cc1ccc(CO)cc1`, the “activity change, negative = cytotoxic” value is -1.18%.

Take `O=C(OC(=O)c1ccccc1)c1ccccc1`: the “activity change, negative = cytotoxic” value was -0.112%.

With `CC(C)=CCC/C(C)=C/CC/C(C)=C/CCC(=O)OC/C=C(\C)CCC=C(C)C`, the “activity change, negative = cytotoxic” value was -8.14% [at 35.3 µM].

Take `O[C@@H]1CO[C@H]2[C@@H]1OC[C@@H]2O`: the “activity change, negative = cytotoxic” value is 3.76% [at 35.3 µM].

For `CCCCC(CC)CN` (stereo not given), the “activity change, negative = cytotoxic” value was -0.141%.

For the compound `COc1cc(C(=O)NCCCCCC(=O)O)cc(OC)c1OC`, the “activity change, negative = cytotoxic” value was 1.75% [at 35.3 µM].

On to `CC(CCC(=O)O)C(=O)O` (stereo not given), for which the “activity change, negative = cytotoxic” value was 0.134%.

Consider `CCC1NC(=O)c2cc(S(N)(=O)=O)c(Cl)cc2N1` (stereo not given), for which the “activity change, negative = cytotoxic” value is -1.22% [at 35.3 µM].

For `O=C1NCCN1CCO`, the “activity change, negative = cytotoxic” value was 1.2%.

As to `C1COC1`, the “activity change, negative = cytotoxic” value was 0.245%.

As to `CCn1cc(C(=O)O)c(=O)c2cc(F)c(N3CCNCC3)cc21`, the “activity change, negative = cytotoxic” value is 0.041% [at 35.3 µM].

Consider `CO[C@]1(NC(=O)CSC(F)F)C(=O)N2C(C(=O)O)=C(CSc3nnnn3CCO)CO[C@H]21`, for which the “activity change, negative = cytotoxic” value is -1.83% [at 35.3 µM].

Take `O=C(O)CCCCCCCCCCCBr`: the “activity change, negative = cytotoxic” value was -4.89%.

In the case of `CCC(=O)OC`, the “activity change, negative = cytotoxic” value was 3.43%.

Take `CCC(C)(C)OC`: the “activity change, negative = cytotoxic” value was 0.749%.

As for `CC(C)=CC(=O)C=C(C)C`, the “activity change, negative = cytotoxic” value was 3.42%.

Regarding `CC(=O)OCC(=O)NCCCOc1cccc(CN2CCCCC2)c1`, the “activity change, negative = cytotoxic” value is 2.64% [at 35.3 µM].

Take `CCCCCCCCCI`: the “activity change, negative = cytotoxic” value is -11.7%.

As for `CCc1ccccc1`, the “activity change, negative = cytotoxic” value is -0.531%.

As to `Cc1ccccc1S`, the “activity change, negative = cytotoxic” value was 0.598% [at 35.3 µM].

Consider `Cc1cscn1`, for which the “activity change, negative = cytotoxic” value is 0.276%.

Regarding `N#CCc1ccc(Cl)cc1Cl`, the “activity change, negative = cytotoxic” value was -1.84%.

On to `CCCCCC[C@@H](O)C/C=C\CCCCCCCC(=O)O`, for which the “activity change, negative = cytotoxic” value is 2.91%.

Take `Cc1cc(C)c(N)cc1C`: the “activity change, negative = cytotoxic” value is 0.0326%.

Take `C=CC(C)(CCC=C(C)C)OC(=O)CC(C)C` (stereo not given): the “activity change, negative = cytotoxic” value was -2.26%.

With `O=C(/C=C/c1ccccc1)OCCc1ccccc1`, the “activity change, negative = cytotoxic” value was -3.12%.

As to `CCCCCCCCC(CCCCCC)C(=O)O` (stereo not given), the “activity change, negative = cytotoxic” value is 5.03%.

For `Cc1ccco1`, the “activity change, negative = cytotoxic” value is 0.943%.

`C[C@H]1c2cccc(O)c2C(O)=C2C(=O)[C@]3(O)C(O)=C(C(N)=O)C(=O)[C@@H](N(C)C)[C@@H]3[C@@H](O)[C@@H]21`: the “activity change, negative = cytotoxic” value was -1.39% [at 35.3 µM].

Turning to `CC1(C)[C@H](C(=O)O)N2C(=O)C[C@H]2S1(=O)=O`, the “activity change, negative = cytotoxic” value was 0.699% [at 35.3 µM].

Consider `CO/N=C(/C(=O)N[C@@H]1C(=O)N2C(C(=O)O)=C(COC(N)=O)CS[C@H]12)c1ccco1`, for which the “activity change, negative = cytotoxic” value is 1.91%.

Regarding `C=CC(=O)[O-].C=CC(=O)[O-].[Zn+2]`, the “activity change, negative = cytotoxic” value was -1.56%.

As to `O=C1c2ccccc2C(=O)C1c1ccc(Br)cc1`, the “activity change, negative = cytotoxic” value is 0.0066% [at 35.3 µM].

For the compound `CCC(OCCCOC)OC(C)=O` (stereo not given), the “activity change, negative = cytotoxic” value is 0.133%.

Consider `COC(=O)CS`, for which the “activity change, negative = cytotoxic” value is 0.238%.

The next assay is described as follows: qHTS RealTime-Glo MT Cell Viability Assay in HEK293 cells - 24 hour (AID 1224886). Also: top concentration of the series differs between compounds; nearly all actives have a fitted effect of over 50% in size. The settings on record: RealTime-Glo luminescence; series mostly up to 76.8 µM; activity change, negative = cytotoxicity: at the top concentration. The method, boiled down: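 HEK293 cells seeded with NanoLuc/prosubstrate reagent, rested 5 h at 37 C, then dosed and kept at 37 C up to 40 h. Nonlytic real-time luminescence from viable cells read at 0, 8, 16, 24, 32 and 40 h.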
Take `O=c1[nH]c2ccc(Cl)cc2o1`: the “activity change, negative = cytotoxicity” value was 2.48%.

As to `Cc1ccc(C(C)(C)O)cc1`, the “activity change, negative = cytotoxicity” value was -2.74%.

As to `CCCC(=O)C(=O)O`, the “activity change, negative = cytotoxicity” value is 7.19%.

Regarding `CC(C)=CCC1C(=O)N(c2ccccc2)N(c2ccccc2)C1=O`, the “activity change, negative = cytotoxicity” value was 5.57% [at 35.3 µM].

`CCOC(=O)/C=C/C(=O)OCC`: the “activity change, negative = cytotoxicity” value was 9.08%.

`Cc1ccc(CO)cc1`: the “activity change, negative = cytotoxicity” value was 13.4%.

In the case of `O=C(OC(=O)c1ccccc1)c1ccccc1`, the “activity change, negative = cytotoxicity” value is 5.37%.

Regarding `CC(C)=CCC/C(C)=C/CC/C(C)=C/CCC(=O)OC/C=C(\C)CCC=C(C)C`, the “activity change, negative = cytotoxicity” value was 0.268% [at 35.3 µM].

`O[C@@H]1CO[C@H]2[C@@H]1OC[C@@H]2O`: the “activity change, negative = cytotoxicity” value is 2.05% [at 35.3 µM].

As to `CCCCC(CC)CN` (stereo not given), the “activity change, negative = cytotoxicity” value was 3.31%.

For the compound `COc1cc(C(=O)NCCCCCC(=O)O)cc(OC)c1OC`, the “activity change, negative = cytotoxicity” value was 5.49% [at 35.3 µM].

In the case of `CC(CCC(=O)O)C(=O)O` (stereo not given), the “activity change, negative = cytotoxicity” value is -0.052%.

As to `CCC1NC(=O)c2cc(S(N)(=O)=O)c(Cl)cc2N1` (stereo not given), the “activity change, negative = cytotoxicity” value was 10.7% [at 35.3 µM].

With `O=C1NCCN1CCO`, the “activity change, negative = cytotoxicity” value is 11.9%.

Take `C1COC1`: the “activity change, negative = cytotoxicity” value is 8.02%.

As for `CCn1cc(C(=O)O)c(=O)c2cc(F)c(N3CCNCC3)cc21`, the “activity change, negative = cytotoxicity” value is 8.23% [at 35.3 µM].

With `CO[C@]1(NC(=O)CSC(F)F)C(=O)N2C(C(=O)O)=C(CSc3nnnn3CCO)CO[C@H]21`, the “activity change, negative = cytotoxicity” value is 16.2% [at 35.3 µM].

For the compound `O=C(O)CCCCCCCCCCCBr`, the “activity change, negative = cytotoxicity” value is -2.65%.

On to `CCC(=O)OC`, for which the “activity change, negative = cytotoxicity” value was 2.18%.

For the compound `CCC(C)(C)OC`, the “activity change, negative = cytotoxicity” value was 5.53%.

Consider `CC(C)=CC(=O)C=C(C)C`, for which the “activity change, negative = cytotoxicity” value was 8.5%.

As to `CC(=O)OCC(=O)NCCCOc1cccc(CN2CCCCC2)c1`, the “activity change, negative = cytotoxicity” value is 2.05% [at 35.3 µM].

Consider `CCCCCCCCCI`, for which the “activity change, negative = cytotoxicity” value was 0.919%.

For `CCc1ccccc1`, the “activity change, negative = cytotoxicity” value was 9.61%.

With `Cc1ccccc1S`, the “activity change, negative = cytotoxicity” value is -14.4% [at 35.3 µM].

Turning to `Cc1cscn1`, the “activity change, negative = cytotoxicity” value is 12.9%.

Regarding `N#CCc1ccc(Cl)cc1Cl`, the “activity change, negative = cytotoxicity” value was -4.84%.

On to `CCCCCC[C@@H](O)C/C=C\CCCCCCCC(=O)O`, for which the “activity change, negative = cytotoxicity” value is 14%.

On to `Cc1cc(C)c(N)cc1C`, for which the “activity change, negative = cytotoxicity” value is 1.47%.

In the case of `C=CC(C)(CCC=C(C)C)OC(=O)CC(C)C` (stereo not given), the “activity change, negative = cytotoxicity” value was 0.45%.

`O=C(/C=C/c1ccccc1)OCCc1ccccc1`: the “activity change, negative = cytotoxicity” value was -3.31%.

Turning to `CCCCCCCCC(CCCCCC)C(=O)O` (stereo not given), the “activity change, negative = cytotoxicity” value is 1.09%.

Take `Cc1ccco1`: the “activity change, negative = cytotoxicity” value is 11%.

Take `C[C@H]1c2cccc(O)c2C(O)=C2C(=O)[C@]3(O)C(O)=C(C(N)=O)C(=O)[C@@H](N(C)C)[C@@H]3[C@@H](O)[C@@H]21`: the “activity change, negative = cytotoxicity” value was 4.1% [at 35.3 µM].

For the compound `CC1(C)[C@H](C(=O)O)N2C(=O)C[C@H]2S1(=O)=O`, the “activity change, negative = cytotoxicity” value is 3.46% [at 35.3 µM].

Regarding `CO/N=C(/C(=O)N[C@@H]1C(=O)N2C(C(=O)O)=C(COC(N)=O)CS[C@H]12)c1ccco1`, the “activity change, negative = cytotoxicity” value is -0.361%.

With `C=CC(=O)[O-].C=CC(=O)[O-].[Zn+2]`, the “activity change, negative = cytotoxicity” value is -8.48%.

Turning to `O=C1c2ccccc2C(=O)C1c1ccc(Br)cc1`, the “activity change, negative = cytotoxicity” value is -5.7% [at 35.3 µM].

For the compound `CCC(OCCCOC)OC(C)=O` (stereo not given), the “activity change, negative = cytotoxicity” value was 1.09%.

With `COC(=O)CS`, the “activity change, negative = cytotoxicity” value is 4%.
